Screening data deposited in PubChem BioAssay by National Center for Advancing Translational Sciences (NCATS).
NPC1 prom act – activates the NPC1 promoter. Huh7 NPC1 promoter luciferase reporter, 24 h. Potency, µM (series often up to 9.22 µM), inactives show top-dose activation, usual class: activators. 320,000 tested, 2.4% active. AID 485313; note: % of control where 0% means no effect; nearly all actives have a fitted effect of over 60% in size
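Luminescence read-out of NPC1 promoter-driven luciferase in stably transfected Huh7 cells; compounds delivered in DMSO and left 24 h at 37C, 5% CO2, qHTS titration format.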
ELG1 genotox – genotoxicity induction in ELG1-luciferase HEK293T cells; AID 504466; 330,000 tested, 1.3% active; Potency, µM (doses to about 46 µM), without a hit: at the top dose activity change, positive = activation, actives largely listed as activators; HEK293T ELG1-luciferase reporter, luminescence, 16 h; note: % of control where 0% means no effect; nearly all actives have a fitted effect of over 60% in size
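ELG1-luciferase HEK293T cells, 2,000/well; compound pinned in; 16 hr, 37 °C, 5% CO2; ONE-Glo, 30 min RT; luminescence on CCD imager.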
Rab9 promoter act – activates the Rab9 promoter. 320,000 tested, 2.8% active. Huh7 Rab9 promoter-luciferase reporter, luminescence, 24 h. Potency, µM (top dose mostly 9.22 µM), for the others: at the top dose activation, negative = inhibition, usual class: activators; note: % of control where 0% means no effect; nearly all actives have a fitted effect of over 60% in size
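Using Huh7 cells stably transfected with Rab9 promoter–luciferase, compounds were incubated 24 h at 37 °C, 5% CO2; luciferase luminescence was read 10 min after reagent addition.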
SMN2 splice enh – increases expression of the SMN2 splice variant. HEK293 SMN2-luciferase splicing reporter, luminescence, 30-36 h. Potency, µM (titrated, usually from 46.1 µM), without a hit: at the top dose activity change, positive = activation, actives largely listed as activators. AID 1458. 210,000 tested, 2.8% active; note: % of control where 0% means no effect; nearly all actives have a fitted effect of over 55% in size
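qHTS luciferase splicing reporter: luminescence rises when SMN2 exon 7 is included in transfected HEK293 cells. Compound exposure lasted 30-36 h at 37C, with 4.5 mM final sodium butyrate as control, followed by a ONE-Glo read.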
ELG1 repair inh – inhibitors of ELG1-dependent DNA repair in HEK293T cells | HEK293T ELG1-luciferase reporter, luminescence, 16 h; DNA damage induced by 5-fluorouridine | Potency, µM (top dose mostly 46.1 µM), inactives show top-dose activity change, negative = inhibition, usual class: inhibitors | 330,000 tested, 2.3% active | AID 504467; note: % is set by controls: 0 for no effect and ±100 for the full control effect; nearly all actives have a fitted effect of over 55% in size
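HEK293T cells expressing luciferase-tagged ELG1 (2,000/well) received 5-Fluorouridine plus compound or DMSO for 16 hr at 37 °C. Luciferase was read by ONE-Glo luminescence after 30 min at room temperature.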
FLuc modulator – firefly luciferase modulation, counter-screen for miR-21 project. P08659. purified FLuc, Km substrates, luminescence inhibition. Potency, µM (titrated, usually from 57.5 µM), without a hit: top-dose activity change, negative = inhibition, actives largely listed as inhibitors. 360,000 tested, 6.9% active. AID 588342;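 note: plate controls were vehicle for no effect and reference inhibitor for full effect; nearly all actives have a fitted effect of over 55% in size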
Target sequence (P08659 whole entry, looked up): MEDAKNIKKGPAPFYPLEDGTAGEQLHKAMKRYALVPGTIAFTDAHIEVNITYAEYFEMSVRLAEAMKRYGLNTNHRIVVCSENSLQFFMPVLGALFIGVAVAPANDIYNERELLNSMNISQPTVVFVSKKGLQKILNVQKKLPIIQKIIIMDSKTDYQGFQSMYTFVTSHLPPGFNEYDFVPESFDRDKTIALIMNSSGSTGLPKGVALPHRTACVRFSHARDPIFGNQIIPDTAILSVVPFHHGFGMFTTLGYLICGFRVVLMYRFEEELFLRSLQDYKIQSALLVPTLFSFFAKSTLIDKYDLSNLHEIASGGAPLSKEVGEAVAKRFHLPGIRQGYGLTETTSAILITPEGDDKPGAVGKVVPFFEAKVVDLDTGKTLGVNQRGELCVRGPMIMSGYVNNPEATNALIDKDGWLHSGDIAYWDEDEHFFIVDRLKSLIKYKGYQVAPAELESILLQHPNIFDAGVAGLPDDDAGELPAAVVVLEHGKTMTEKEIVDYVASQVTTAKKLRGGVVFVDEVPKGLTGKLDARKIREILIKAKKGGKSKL
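Biochemical qHTS of compounds, final roughly 60 µM downward over six points, against 10 nM purified firefly luciferase using Km concentrations of substrates (10 uM D-luciferin, 10 uM ATP) in Tris acetate pH 7.5 buffer; luminescence output.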
The depositor's hits bear a star; ? = inconclusive; / = no result given; [ ] = another dose, or the depositor's remark. A selection: hits, their analogues and other compounds. The true share with any hit is near 9.3%. Calls come from the whole dose curve; as a rule, active = well fitted curve in the direction sought with a large enough effect; inconclusive = small, poorly fitted or top-dose-only effect, or another doubt; inactive = no such curve, though single readings can be large; an effect the other way counts as inactive or inconclusive. Potency is the fitted concentration of half-maximal effect.

SMILES	NPC1 prom act	ELG1 genotox	Rab9 promoter act	SMN2 splice enh	ELG1 repair inh	FLuc modulator
CCc1ccc(N=C2NC(=O)/C(=C/c3ccc(OCC(=O)O)cc3)S2)cc1	2%	-1%	-11%	/	11%	6µM*
O=C(C[C@H]1C/C=C\CC[C@H](Cc2ccc(F)cc2)C(=O)O[C@@H](c2ccccc2)CNC1=O)N[C@@H](CO)Cc1ccccc1	/	-6%	/	/	9.2µM*	/
CCN=c1scc(-c2ccc(F)cc2)n1/N=C/c1ccccn1	2.5µM*	10µM*	3.2µM*	13µM*	?	9.5µM*
N/C(=N\OC(=O)c1cccc([N+](=O)[O-])c1)c1ccccn1	?	-16%	3.5µM*	14µM*	?	5.4µM*
CCOc1ccc2nc(N(Cc3cccnc3)C(=O)c3ccc4c(c3)OCCO4)sc2c1	/	/	/	/	/	13µM*
O=C(Nc1nc2ccc([N+](=O)[O-])cc2s1)c1c(F)cccc1F	23%	-1%	19%	?	?	8.5µM*
Cc1noc(C)c1S(=O)(=O)N(C)C[C@H]1Oc2c(NC(=O)Nc3ccc(C(F)(F)F)cc3)cccc2C(=O)N([C@H](C)CO)C[C@@H]1C	/	-4%	/	/	?	/
O=C(CN1CCN(c2ccc(F)cc2)CC1)NCC1CCCO1 (stereo unspecified)	-1%	2%	-10%	-23%	-3%	2%
Cc1cccc(NC(=O)c2cccc(C(=O)Nc3cccc(C)n3)c2)n1	2%	1%	1%	/	-10%	-19%
O=C1NC[C@H](c2ccccc2)OC(=O)[C@@H](Cc2ccc(F)cc2)CC/C=C/C[C@H]1CC(=O)N(CCO)Cc1ccccc1	/	-13%	/	/	5.2µM*	/
Cc1nn(C)c(C(=O)Nc2ccn(Cc3c(F)c(F)cc(F)c3F)n2)c1[N+](=O)[O-]	3%	-1%	0%	-6%	-19%	-1%
Cc1ccc(-c2cc(-c3ccccc3Cl)[nH]n2)c(O)c1	?	?	?	13µM*	?	-29%[2.3 µM]
CCOc1cc(/C=C2\CCC/C(=C\c3cc(Cl)c(O)c(OCC)c3)C2=O)cc(Cl)c1O	21%	-2%	-1%	-82%	6.5µM*	-1%
O=C(CSc1ccccc1)Nc1nccs1	14%	7%	?	17%	?	-16%
COC(=O)c1ccc(NC(=O)c2ccc(OC(C)=O)c(OC)c2)cc1	?	?	?	?	?	11µM*
CC1(C)CC(=O)N(c2cc(Cl)ccc2Cl)C(=O)C1	0%	-4%	5%	/	?	2%
CCOc1ccc2nc(SCC(=O)N(C)C3CCS(=O)(=O)C3)[nH]c2c1 (stereo unspecified)	-3%	2%	14%	/	-1%	-13%
COc1cc(OC)cc(C(=O)Nc2ccc3c(c2)OCCO3)c1	4µM*	?	3.2µM*	10µM*	?	3µM*
O=C(Nc1ccc2c(c1)oc1ccccc12)c1ccncc1	25%	4%	7%	-23%	10%	-5%
CN(C)S(=O)(=O)Nc1cccc(-c2cn3c(n2)SCC3)c1	-1%	0%	-1%	/	-9%	-4%
CC1CCN(C(=O)Cn2cnc3c(cnn3C(C)(C)C)c2=O)CC1	?	?	3.2µM*	16µM*	?	?
COc1ccc(OCC(=O)Nc2nc3cc4c(cc3s2)OCCO4)cc1	/	-2%	/	/	7%	/
Cc1nn(-c2ccccc2)c(Cl)c1C(=O)NCCCCNC(=O)c1c(C)nn(-c2ccccc2)c1Cl	0%	-10%	-1%	2%	16µM*	?
O=C(CSc1ncn(-c2ccccc2)n1)Nc1nc2c(s1)CCCC2	2%	?	-9%	?	?	-24%
COc1cccc(C2C(C(=O)c3cc4ccccc4o3)=C(O)C(=O)N2CCN2CCOCC2)c1 (stereo unspecified)	6%	2%	4%	/	11%	0%
SMILES	NPC1 prom act	ELG1 genotox	Rab9 promoter act	SMN2 splice enh	ELG1 repair inh	FLuc modulator
CC(=O)c1ccc(NC(=O)CSc2nnc(NC(=O)c3ccco3)s2)cc1	?	?	?	/	?	2.4µM*
COc1ccc(NC(=O)Nc2nnc(-c3ccccc3F)s2)cc1	?	1%	2.8µM*	14%	?	-3%
COc1ccc(NC(=O)CN(C)CC(=O)Nc2sc3c(c2C(N)=O)CCC3)cc1	-8%	0%	2%	/	21µM*	3%
CC(Oc1ccccc1)C(=O)N=C1SC2CS(=O)(=O)CC2N1CCc1ccccc1 (stereo unspecified)	-3%	-3%	13%	/	3%	-1%
CCN1CCCC1CNC(=O)CCc1nnc(CCC2CCCCC2)o1 (stereo unspecified)	-2%	-3%	-5%	14%	5%	1%
CCOC(=O)c1cccc(COC(=O)c2cccc(-c3nnc(-c4ccccc4)o3)c2)c1	2µM*	?	1.3µM*	3.5µM*	?	11µM*
Cc1ccc(S(=O)(=O)CC(=O)Nc2nc3ccccc3s2)cc1	-6%	-1%	2%	/	1%	-7%
O=C(CSC1=NCCS1)Nc1ccc(S(=O)(=O)NC2CCCCC2)cc1	-3%	-3%	-5%	14%	0%	-2%
O=C(Nc1ccc(O)cc1)C1CCCN1S(=O)(=O)c1ccc(F)cc1 (stereo unspecified)	-4%	-1%	-5%	-1%	0%	6%
C=CCn1c(=O)c(C(=O)Nc2ccccc2C(=O)OCC)c(O)c2ccccc21	8%	-6%	7%	1%	10%	6%
CCOC(=O)C(=CNc1cc(C)ccn1)C(=O)OCC	1%	3%	-4%	1%	-4%	-5%
Cc1ccc(Nc2nc(N)nc(CSc3nccn3C)n2)c(C)c1	?	15µM*	?	90%	?	?
O=C(O)CCN1C(=O)C2C3C=CC(C3)C2C1=O (stereo unspecified)	8%	11%	3%	5%	0%	7%
CC1CCc2c(sc3ncnc(NCc4cccnc4)c23)C1 (stereo unspecified)	6%	0%	-8%	29%	-13%	27µM*
Cc1ccc(Nc2nnc(SC(C)C(=O)Nc3c(C)n(C)n(-c4ccccc4)c3=O)s2)cc1 (stereo unspecified)	-1%	0%	0%	6%	-1%	11µM*
CN(C)CC1CCCCC1OC(=O)/C=C/c1ccc(Cl)cc1Cl (stereo unspecified)	-6%	-9%	-6%	-1%	3%	-10%
CCCS(=O)(=O)N1CCc2ccc(NC(=O)c3ccccc3Cl)cc2C1	2%	-3%	0%	/	?	17µM*
CC(=O)Nc1cccc(Oc2ccc([N+](=O)[O-])cc2Cl)c1	0%	14%	17%	9%	18%	24µM*
O=C(Nc1nc(-c2ccccn2)cs1)C12CC3CC(CC(O)(C3)C1)C2	2.2µM*	?	3.2µM*	11µM*	?	6.7µM*
